What all share (details): read-out: apparent Kd; compound concentrations:100 nM and 1000 nM (sheet 'Samples'); n = 1
The subject of one experiment is AAK1. Also on record: species or system human, MV4-11 + K-562 + COLO205 + SK-N-BE2 + OVCAR-8.
For the next experiment, the system named is BMP2K. Further details: species or system human, MV4-11 + K-562 + COLO205 + SK-N-BE2 + OVCAR-8.
In the next experiment the test system is CLK1. Further details: species or system human, MV4-11 + K-562 + COLO205 + SK-N-BE2 + OVCAR-8.
A further experiment concerns CLK4. Further details: species or system human, MV4-11 + K-562 + COLO205 + SK-N-BE2 + OVCAR-8.
The next experiment concerns CSNK2A1;CSNK2A3. Further details: species or system human, MV4-11 + K-562 + COLO205 + SK-N-BE2 + OVCAR-8.
Another experiment relates to CSNK2A2. Further details: species or system human, MV4-11 + K-562 + COLO205 + SK-N-BE2 + OVCAR-8.
In another experiment the test system is FLT3. Further details: species or system human, MV4-11 + K-562 + COLO205 + SK-N-BE2 + OVCAR-8.
In a further experiment the test system is FLT4. Also on record: species or system human, MV4-11 + K-562 + COLO205 + SK-N-BE2 + OVCAR-8.
Another experiment concerns GAK. Further details: species or system human, MV4-11 + K-562 + COLO205 + SK-N-BE2 + OVCAR-8.
The next experiment deals with GSK3A. Further details: species or system human, MV4-11 + K-562 + COLO205 + SK-N-BE2 + OVCAR-8.
For another experiment, the system named is GSK3B. Further details: species or system human, MV4-11 + K-562 + COLO205 + SK-N-BE2 + OVCAR-8.
The test system of the next experiment is MELK. Also on record: species or system human, MV4-11 + K-562 + COLO205 + SK-N-BE2 + OVCAR-8.
A further experiment concerns NUAK1. Also on record: species or system human, MV4-11 + K-562 + COLO205 + SK-N-BE2 + OVCAR-8.
A further experiment concerns PAK4. Also on record: species or system human, MV4-11 + K-562 + COLO205 + SK-N-BE2 + OVCAR-8.
Another experiment relates to PKN1. Further details: species or system human, MV4-11 + K-562 + COLO205 + SK-N-BE2 + OVCAR-8.
Another experiment concerns PKN3. Further details: species or system human, MV4-11 + K-562 + COLO205 + SK-N-BE2 + OVCAR-8.
The next experiment concerns the target Q6ZSR9 (human, UniProt Q6ZSR9). Also on record: species or system MV4-11 + K-562 + COLO205 + SK-N-BE2 + OVCAR-8.
The next experiment concerns RET. Further details: species or system human, MV4-11 + K-562 + COLO205 + SK-N-BE2 + OVCAR-8.
In the next experiment the test system is SIK2. Further details: species or system human, MV4-11 + K-562 + COLO205 + SK-N-BE2 + OVCAR-8.

Q6ZSR9, sequence (Q6ZSR9 whole entry, looked up): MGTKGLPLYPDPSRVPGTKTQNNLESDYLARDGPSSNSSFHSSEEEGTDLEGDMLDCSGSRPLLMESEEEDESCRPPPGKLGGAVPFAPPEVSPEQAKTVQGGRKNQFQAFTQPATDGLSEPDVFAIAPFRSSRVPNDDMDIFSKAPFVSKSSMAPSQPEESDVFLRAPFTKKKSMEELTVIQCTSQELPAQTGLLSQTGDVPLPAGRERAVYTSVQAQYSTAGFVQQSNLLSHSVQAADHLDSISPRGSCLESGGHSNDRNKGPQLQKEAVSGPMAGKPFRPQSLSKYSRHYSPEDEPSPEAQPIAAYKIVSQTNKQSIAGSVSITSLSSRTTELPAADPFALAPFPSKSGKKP

As to `O=C1NC(=O)C(N2CCc3ccccc32)=C1c1ccccc1Cl` [SB-373598], the potency estimated from few doses in the experiment with AAK1 was 284 nM; in the experiment on BMP2K, 478 nM; with CLK1 it was 275 nM; in the experiment with CLK4, 246 nM; in the experiment with CSNK2A1;CSNK2A3 it was 315 nM; with CSNK2A2, 301 nM. Moreover, the potency estimated from few doses in the experiment on FLT3 was 1500 nM; with FLT4, 478 nM; in the experiment on GAK it was 167 nM; in the experiment with GSK3A it was 104 nM; in the experiment on GSK3B it was 177 nM; in the experiment on MELK, 1000 nM. The potency estimated from few doses in the experiment on NUAK1 is 287 nM; with PAK4, 298 nM; in the experiment on PKN1, 1180 nM; with PKN3 it was 566 nM; with Q6ZSR9 it was 280 nM; in the experiment on RET it was 239 nM. Also, the potency estimated from few doses in the experiment with SIK2 was 192 nM.
As for `Cc1ccc2c(-c3ccncc3)c(-c3ccc(F)cc3)nn2c1.Cl` [GW461484A], the potency estimated from few doses in the experiment with AAK1 was 767 nM; in the experiment with BMP2K, 1900 nM; in the experiment on CLK1, 548 nM; with CSNK2A1;CSNK2A3 it was 1550 nM; in the experiment with CSNK2A2, 2220 nM; in the experiment with FLT4 it was 1320 nM. Moreover, the potency estimated from few doses with GAK was 319 nM; with GSK3A, 434 nM; with GSK3B, 493 nM; in the experiment on NUAK1 it was 1590 nM; in the experiment on PAK4, 888 nM; with PKN1, 2010 nM. Besides, the potency estimated from few doses with PKN3 is 1390 nM; with Q6ZSR9, 942 nM; in the experiment on RET it was 683 nM; in the experiment on SIK2, 696 nM.
